Pyk2 oligo antag: antagonists of Pyk2 self-association, primary screen, Q293 cells, FERM NanoBiT luminescence, HTS | Protein-tyrosine kinase 2-beta (Homo sapiens), Q14289 | 0.83% of 99,000 active | z-score (the deposit names both 25 µM and 10 µM) | hits give low values;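 active = Z-score of -3 or lower, scaled per plate to the spread of control and sample wells; inactive = z-score above -3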;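 also: negative z-score means lost luminescence so less FERM oligomerization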
CYP2C9 act: human CYP2C9 activators, primary screen, biochemical, luminescence | Cytochrome P450 2C9 (Homo sapiens), P11712 | 1.4% of 96,000 active | activation factor at 5 µM | AID 1024, 2008 | recombinant CYP2C9, luciferin-H conversion; hits give high values; factor 1 = untreated enzyme, 0 = blocked;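 active = activation factor of 2 or more for CYP2C9 at a 5 µM dose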
CYP2C9 inh: blockers of cytochrome P450 2C9 activity – biochemical, luminescence, ADME assay, primary screen; P11712; CYP2C9 Supersomes, luciferin-H conversion; inhibition, % at 5 µM; 20% of 96,000 active;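 active = blocking of liver enzyme CYP2C9 beyond about 50% at 5 µM, limit read from the data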
CYP2C19 inh: blockers of cytochrome P450 2C19 activity – biochemical, luminescence, ADME assay, primary screen; P33261; CYP2C19 Supersomes, luciferin-H EGE luminescence, 30 min; inhibition, % at 5 µM; 21% of 96,000 active;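 active = CYP2C19 inhibition above a set limit at 5 µM in the primary screen, cut at about 50% in these data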
Target sequence (P33261 whole entry, looked up): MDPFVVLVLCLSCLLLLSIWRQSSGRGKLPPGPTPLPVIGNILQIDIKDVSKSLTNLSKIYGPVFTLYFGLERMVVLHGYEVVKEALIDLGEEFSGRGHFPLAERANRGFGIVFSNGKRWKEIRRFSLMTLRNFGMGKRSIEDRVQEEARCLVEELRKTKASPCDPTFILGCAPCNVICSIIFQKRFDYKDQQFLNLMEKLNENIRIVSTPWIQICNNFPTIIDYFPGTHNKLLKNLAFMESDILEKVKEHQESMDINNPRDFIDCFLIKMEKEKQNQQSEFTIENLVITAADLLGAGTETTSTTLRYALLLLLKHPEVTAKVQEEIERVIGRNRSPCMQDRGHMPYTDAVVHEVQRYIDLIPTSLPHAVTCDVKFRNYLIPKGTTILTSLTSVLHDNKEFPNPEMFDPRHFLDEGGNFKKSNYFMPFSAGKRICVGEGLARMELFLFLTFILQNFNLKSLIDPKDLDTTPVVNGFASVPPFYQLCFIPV
CYP2C19 act: human CYP2C19 activators, primary screen, biochemical, luminescence | 96,000 tested, under 10 active | activation factor at 5 µM | recombinant CYP2C19, luciferin-H EGE luminescence; hits give high values; 0 = fully inhibited enzyme, 1 = untreated enzyme | Cytochrome P450 2C19 (Homo sapiens), P33261;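 active = activation factor of at least 2 at 5 µM in the primary screen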
Numbers stand for hits; n = inactive; x = not tested or not shown. An excerpt weighted towards active compounds, which were near 28% of everything screened.

SMILES	Pyk2 oligo antag	CYP2C9 act	CYP2C9 inh	CYP2C19 inh	CYP2C19 act
O=S1(=O)N=C(Nc2ccc(S(=O)(=O)N3CCCCC3)cc2)c2ccccc21	n	n	n	n	n
COc1ccc(-n2ncc3c(SCC(=O)N4CCN(c5ccccc5OC)CC4)ncnc32)cc1	n	x	x	x	x
CNC(=O)C(C)NS(=O)(=O)c1ccc(F)cc1 (stereo not drawn)	n	n	n	81	n
CCOC(=O)c1ccc2c(c1)nc(SCC(=O)c1ccco1)n2CC	n	n	69.3	n	n
CCOC(=O)c1ccc(NC(=O)CCc2c(C)nc3ncnn3c2C)cc1	n	x	x	x	x
Cc1ccc(C)c(C(=O)CSc2nnnn2-c2cccnc2)c1	n	n	n	n	n
O=c1oc(/C=C/c2ccco2)nc2sc3c(c12)CCC3	n	n	n	n	n
CC1(C)CC(=O)C(C=NCCN2CCN(C(=O)C34CC5CC(CC(C5)C3)C4)CC2)=C(O)C1	n	n	n	n	n
Cn1ncc2cc(NC(=S)NC(=O)c3ccccc3)ccc21	n	n	n	n	n
Cc1ccc(Nc2nc(CSc3nnnn3C)cs2)cc1	n	2.8	n	70	n
CCN(CC)C(=O)Oc1ccc(Cl)c2ccccc12	n	n	n	67.2	n
C=CCN1C(=O)CSc2ccc(C(=O)N3CCC(C)CC3)cc21	n	n	n	n	n
Cc1ccc(N=C(c2cccs2)N2CCOCC2)cc1	n	n	n	73.1	n
O=C(NC12CC3CC(CC(C3)C1)C2)C12CC3CC(C1)CC(n1cnc(Cl)n1)(C3)C2	n	n	n	n	n
Cc1cccc(NC(=O)c2cc(NC(=O)C3CCCCC3C(=O)O)ccc2N2CCCCC2)c1 (stereo not drawn)	n	x	x	x	x
CC(=O)N1CCN(C(=O)CNc2cc(C(F)(F)F)ccc2OCC(F)(F)F)CC1	n	n	n	n	n
CCOc1ncccc1C(=O)OCC(=O)Nc1ncc(C(F)(F)F)cc1Cl	n	n	n	62	n
CC(=O)/C=C(/C)NC(Cc1c[nH]c2ccccc12)C(=O)O (stereo not drawn)	n	n	n	n	n
C(=N\n1cnnc1)/c1ccc(OCc2ccccc2)cc1	n	n	81	70	n
N#CC1=C(N)Oc2cc3c(cc2C1c1ccc(Cl)cc1)OCO3 (stereo not drawn)	n	n	n	n	n
COc1ccc(/C=N/NC(=O)c2cc(C34CC5CC(CC(C5)C3)C4)[nH]n2)cc1O	n	n	59	n	n
COc1ccc(CCNC(=O)c2c(-c3ccccc3Cl)noc2C)cc1	n	n	67.6	79.8	n
Cc1cc(NC(=O)c2ccc(Cn3nc(C)c(Br)c3C)o2)no1	n	n	n	n	n
COC(=O)C1Cc2c([nH]c3ccccc23)C(C)N1 (stereo not drawn)	n	2.6	n	50	n
COc1cc(C(=O)OCC(=O)Nc2ccc(F)cc2F)cc(OC)c1OC	n	n	n	65	n
SMILES	Pyk2 oligo antag	CYP2C9 act	CYP2C9 inh	CYP2C19 inh	CYP2C19 act
O=C(CN(C(=O)C1COc2ccccc2O1)c1ccccc1)NCC1CCCO1 (stereo not drawn)	n	n	n	51	n
COc1ccc(N(Cc2ccco2)C(=O)c2ccccc2F)cc1OC	n	n	80	71	n
COc1ccc(-c2noc(CCC(=O)Nc3cccc(C)c3)n2)cc1	n	n	n	n	n
Cc1cc2c(s1)CCCCC(=O)N2	n	n	n	n	n
Cc1ccc(C(=O)c2ccccc2C(=O)O)c(O)c1	n	n	n	n	n
Cc1ccc(SCc2noc(C(=O)NC(C)C)c2C(=O)O)cc1C	x	n	80	n	n
C(=N\n1cnnc1)/c1ccc(-c2ccccc2)cc1	n	n	98	99	n
c1ccc(CNc2ccc3c(c2)ncn3C2CCCCC2)nc1	n	n	n	n	n
c1ccc(CCCc2nc(-c3ccccn3)no2)cc1	n	n	n	65	n
Cc1ccc(CNC(=O)CSc2ncccn2)cc1	n	n	n	77	n
CCOC(=O)c1ccc(NS(=O)(=O)c2cc(C)ccc2OC)cc1	n	n	58	n	n

Assay outcomes: PubChem BioAssay, Sanford-Burnham Center for Chemical Genomics
